Test results from PubChem BioAssay (EPA / NIEHS).
Values joined by “and” are separate entries in the source; they are usually repeats but may differ in a detail not shown here. Equal values may be shown once. Results filed as inconclusive are left out. More than one record can exist for a structure, and the calls need not agree. Active and inactive are the calls of the source. How the source made its calls, unless noted: active means hit-call score of the fitted dose curve at least 0.9, where 1 is the maximum; inactive means score below 0.9.

Columns and labels:
[1] = biological target: Retinoic acid receptor RXR-alpha (Homo sapiens) (UniProt P19793); assay: OT_NURR1_NURR1RXRa_1440: Odyssey Thera (OT) 24-hour HEK293T Protein Complementation Assay for Nurr1/retinoid X receptor (RXR) (AID 2283386; active means hit-call score of the fitted dose curve at least 0.9, where 1 is the maximum)
Retinoic acid receptor RXR-alpha (Homo sapiens), sequence (P19793 whole entry, looked up, the tested form may be a part): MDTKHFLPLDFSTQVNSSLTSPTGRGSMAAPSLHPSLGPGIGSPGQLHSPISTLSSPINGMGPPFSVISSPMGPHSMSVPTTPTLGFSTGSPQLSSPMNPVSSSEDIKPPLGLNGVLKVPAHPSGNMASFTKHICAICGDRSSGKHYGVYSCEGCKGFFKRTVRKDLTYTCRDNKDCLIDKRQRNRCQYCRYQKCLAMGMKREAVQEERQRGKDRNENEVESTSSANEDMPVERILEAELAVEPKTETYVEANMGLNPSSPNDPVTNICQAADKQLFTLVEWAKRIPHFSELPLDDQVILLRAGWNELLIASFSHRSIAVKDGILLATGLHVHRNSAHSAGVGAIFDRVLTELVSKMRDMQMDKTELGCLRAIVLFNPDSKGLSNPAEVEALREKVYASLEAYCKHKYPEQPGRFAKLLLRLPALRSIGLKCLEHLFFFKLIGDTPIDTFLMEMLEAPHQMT
Outline: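 Measured as fluorescence from a reconstituted split reporter, this 24 h HEK293T complementation assay scores compound-induced gain of Nurr1/RXRα association relative to DMSO.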

[2] = biological target: Peroxisome proliferator-activated receptor gamma (Homo sapiens) (UniProt P37231); assay: OT_PPARg_PPARgSRC1_0480: Odyssey Thera (OT) 8-hour Protein-Complementation Assay for Peroxisome Proliferator-activated Receptor Gamma / SRC-1 Co-activator (AID 2283387; active means hit-call score of the fitted dose curve at least 0.9, where 1 is the maximum;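 further: nuclear to cytoplasmic split Venus YFP fluorescence ratio reporting PPARg SRC-1 interaction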)
Peroxisome proliferator-activated receptor gamma (Homo sapiens), sequence (P37231 whole entry, looked up, the tested form may be a part): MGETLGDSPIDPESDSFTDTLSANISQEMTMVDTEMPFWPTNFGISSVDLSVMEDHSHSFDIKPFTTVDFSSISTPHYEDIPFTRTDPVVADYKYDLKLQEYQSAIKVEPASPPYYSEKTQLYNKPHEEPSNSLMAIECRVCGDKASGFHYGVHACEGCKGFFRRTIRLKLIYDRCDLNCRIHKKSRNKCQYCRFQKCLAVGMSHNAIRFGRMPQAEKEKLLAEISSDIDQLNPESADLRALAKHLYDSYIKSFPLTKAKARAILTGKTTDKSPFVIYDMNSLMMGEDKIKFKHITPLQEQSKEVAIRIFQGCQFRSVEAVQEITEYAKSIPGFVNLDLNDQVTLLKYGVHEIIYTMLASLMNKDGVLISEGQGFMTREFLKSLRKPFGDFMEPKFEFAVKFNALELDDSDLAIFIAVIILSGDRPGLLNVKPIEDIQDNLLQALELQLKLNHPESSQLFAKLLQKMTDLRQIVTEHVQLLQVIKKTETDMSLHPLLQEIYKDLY
Outline: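 Split-YFP (IFP1/IFP2) PPARg/SRC-1 reporter, HEK293T, 37 °C, 5% CO2; 8 h compound; formaldehyde fix + Draq5; high-content imaging, N/C ratio, ≥350 cells/image, positive direction vs DMSO.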

[3] = biological target: Peroxisome proliferator-activated receptor gamma (Homo sapiens) (UniProt P37231); assay: OT_PPARg_PPARgSRC1_1440: Odyssey Thera (OT) 24-hour Protein-Complementation Assay for Peroxisome Proliferator-activated Receptor Gamma/ SRC-1 Co-activator (AID 2283388; active means hit-call score of the fitted dose curve at least 0.9, where 1 is the maximum;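 further: nuclear to cytoplasmic ratio of reconstituted Venus YFP fluorescence in fixed imaged cells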)
Outline: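 Protein-fragment complementation between PPARg and coactivator SRC-1 was measured by fluorescence imaging in transiently transfected HEK293T cells after 24 h treatment. Signal was quantified as N/C ratio in the 488 nm channel, with DMSO as negative control.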

[4] = CEETOX_H295R_11DCORT: CeeTox H295R High-throughput Steroidogenesis Assay for 11-Deoxycortisol (11DCORT) (AID 2283432); conditions: actives raise or lower the signal
Outline: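 Steroidogenesis in human H295R cells: 48 h chemical exposure after forskolin priming, 11-deoxycortisol measured by LC-MS/MS.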

[5] = CEETOX_H295R_OHPREG: CeeTox H295R High-throughput Steroidogenesis Assay for OH-Pregnenolone (OHPREG) (AID 2283434); conditions: actives raise or lower the signal
Outline: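 Hormone levels in spent medium were measured by tandem mass spectrometry following liquid-liquid extraction. Cells (H295R) had been forskolin-stimulated (10 uM, 48 h) before a 48 h chemical exposure at 0.1% DMSO, with activity fitted in both directions against DMSO.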

[6] = CEETOX_H295R_OHPROG: CeeTox H295R High-throughput Steroidogenesis Assay for OH-Progesterone (OHPROG) (AID 2283435); conditions: actives raise or lower the signal;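 on AC50: 17alpha-hydroxyprogesterone secreted into medium measured by HPLC-MS/MS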
Outline: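 Secreted 17alpha-hydroxyprogesterone is read by tandem MS from media of forskolin-primed H295R cells dosed with chemical for 48 h. Activity is fitted in both directions against DMSO baseline; cytotoxic concentrations are re-tested diluted.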

[7] = CEETOX_H295R_CORTIC: CeeTox H295R High-throughput Steroidogenesis Assay for Corticosterone (CORTIC) (AID 2283437); conditions: actives raise or lower the signal;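 further: corticosterone secreted into medium quantified by mass spectrometry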
Outline: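 Corticosterone secreted into medium is measured by reverse-phase HPLC with tandem MS following liquid-liquid extraction. Cells are forskolin-stimulated (10 uM, 48 h) before 48 h test exposure; activity fitted in both directions against DMSO.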

[8] = CEETOX_H295R_CORTISOL: CeeTox H295R High-throughput Steroidogenesis Assay for Cortisol (AID 2283438); conditions: actives raise or lower the signal;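 further: cortisol secreted into medium quantified by LC-MS/MS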
Outline: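 Human adrenocortical H295R cells (passage ≤10) received test chemicals for 48 h after forskolin priming. Secreted cortisol was measured by LC-MS/MS.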

[9] = CEETOX_H295R_DOC: CeeTox H295R High-throughput Steroidogenesis Assay for DOC (AID 2283439); conditions: actives raise or lower the signal
Outline: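 Secreted DOC was quantified from H295R media by HPLC-MS/MS after 48 h chemical exposure following 48 h forskolin (10 uM) prestimulation. Values were fitted in both directions relative to DMSO, the negative control and baseline.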

[10] = CEETOX_H295R_ESTRADIOL: CeeTox H295R High-throughput Steroidogenesis Assay for Estradiol (AID 2283440); conditions: actives raise or lower the signal;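 further: estradiol secreted into medium quantified by LC-MS/MS after dansyl derivatisation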
Outline: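 Estradiol secreted into the medium was measured by tandem mass spectrometry after liquid-liquid extraction and dansylation. Human H295R cells had been forskolin-primed (10 uM, 48 h) before a 48 h chemical exposure with 0.1% DMSO.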

[11] = CEETOX_H295R_ESTRONE: CeeTox H295R High-throughput Steroidogenesis Assay for Estrone (AID 2283441); conditions: actives raise or lower the signal;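 further: estrone secreted into medium measured by LC-MS/MS after dansyl derivatization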;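 on AC50: human adrenal H295R cells prestimulated with forskolin for two days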
Outline: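 H295R cells; 48 h forskolin (10 uM) prestimulation; 48 h compound exposure, 0.1% DMSO final. Medium estrone: MTBE extraction, dansyl derivatization, HPLC-MS/MS. Bidirectional fit vs DMSO.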

[12] = CEETOX_H295R_PROG: CeeTox H295R High-throughput Steroidogenesis Assay for Progesterone (PROG) (AID 2283442); conditions: actives raise or lower the signal;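 on AC50: human H295R adrenal cells primed with 10 µM forskolin before dosing; progesterone secreted into medium by H295R cells measured by HPLC-MS/MS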
Outline: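 Steps: seed H295R cells and let them adhere overnight; prime 48 h with 10 uM forskolin; dose with compound in DMSO at 0.1% final for 48 h; extract medium steroids with MTBE; measure progesterone by LC-MS/MS. MTT viability was run in the same wells.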

[13] = read-out: Tumor necrosis factor receptor superfamily member 6 (Homo sapiens) (UniProt P25445); assay: LTEA_HepaRG_FAS: Life Technologies and Expression Analysis (LTEA) Assay for Fas cell surface death receptor (FAS) using HepaRG (AID 2283447); conditions: mRNA level, 48 h; actives raise or lower the signal
Outline: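 FAS transcript level was measured by TaqMan qRT-PCR against three housekeeping genes after 48 h chemical exposure. Cells were HepaRG, 0.5% DMSO vehicle, with a top concentration of 100 uM and half-log dilutions over eight points, in duplicate.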

[14] = read-out: Fatty acid synthase (Homo sapiens) (UniProt P49327); assay: LTEA_HepaRG_FASN: Life Technologies and Expression Analysis (LTEA) Assay for Fatty Acid Synthase (FASN) using HepaRG (AID 2283448); conditions: mRNA level, 48 h; actives raise or lower the signal;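 on AC50: differentiated human HepaRG liver cells in serum-free induction medium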
Outline: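 Transcript-level assay: HepaRG liver cells are treated for 48 h across an eight-point range topping at 100 uM, and FASN mRNA, normalized to three housekeeping genes, is compared with DMSO controls in both directions.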

[15] = read-out: Cyclin D2 (CCND2), CCND2 (gene 894); assay: LTEA_HepaRG_CCND2: Life Technologies and Expression Analysis (LTEA) Assay for Cyclin D2 (CCND2) using HepaRG (AID 2283449); conditions: mRNA level, 48 h; actives raise or lower the signal
Outline: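 Read-out is CCND2 mRNA level measured by qRT-PCR in human HepaRG liver cells and normalised to three housekeeping genes. Chemicals were applied for 48 h at up to 100 uM, with gain or loss fitted relative to 0.5% DMSO.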

[16] = read-out: Cyclin Dependent Kinase Inhibitor 1A (CDKN1A), CDKN1A (gene 1026); assay: LTEA_HepaRG_CDKN1A: Life Technologies and Expression Analysis (LTEA) Assay for Cyclin Dependent Kinase Inhibitor 1A (CDKN1A) using HepaRG (AID 2283450); conditions: mRNA level, 48 h; actives raise or lower the signal
Outline: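 Read-out is CDKN1A mRNA by TaqMan qRT-PCR, normalized to three housekeeping genes and fitted in both directions against the DMSO baseline. Human HepaRG cells were treated 48 h with test chemicals up to 100 uM in half-log steps, 0.5% DMSO.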

[17] = read-out: Cyclin D1 (CCND1), CCND1 (gene 595); assay: LTEA_HepaRG_CCND1: Life Technologies and Expression Analysis (LTEA) Assay for Cyclin D1 (CCND1) using HepaRG (AID 2283451); conditions: mRNA level, 48 h; actives raise or lower the signal;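 on AC50: differentiated human HepaRG liver cells in serum-free induction medium; TaqMan qRT-PCR transcript level normalised to ACTB GAPDH and POLR2A housekeeping genes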
Outline: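 HepaRG plated 48 h, medium switched to serum-free induction medium, chemicals added in duplicate (top 100 uM, half-log steps, 0.5% DMSO) for 48 h, cells lysed, RNA measured by TaqMan qRT-PCR.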

[18] = read-out: catalase (CAT), CAT (gene 847); assay: LTEA_HepaRG_CAT: Life Technologies and Expression Analysis (LTEA) Assay for catalase (CAT) using HepaRG (AID 2283452); conditions: mRNA level, 48 h; actives raise or lower the signal;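 on AC50: TaqMan qRT-PCR signal normalized to ACTB GAPDH and POLR2A housekeeping genes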
Outline: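 Expression of CAT was quantified by TaqMan qRT-PCR with ACTB/GAPDH/POLR2A normalization after 48 h chemical exposure of HepaRG. Eight-point half-log series, top 100 uM, in 0.5% DMSO; gain or loss fitted against vehicle.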

[19] = CEETOX_H295R_ANDR: CeeTox H295R High-throughput Steroidogenesis Assay for Androstenedione (ANDR) (AID 2283436); conditions: actives raise or lower the signal;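 further: human H295R adrenal cells exposed for 48 h with androstenedione measured in medium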
Outline: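 Read-out is androstenedione secreted into medium, measured by tandem mass spectrometry after liquid-liquid extraction. Cells were H295R, dosed for 48 h per modified OECD 456; activity fitted in both directions relative to DMSO.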

[20] = biological target: Retinoic acid receptor RXR-alpha (Homo sapiens) (UniProt P19793); assay: OT_NURR1_NURR1RXRa_0480: Odyssey Thera (OT) 8-hour HEK293T Protein Complementation Assay for Nurr1/retinoid X receptor (RXR) (AID 2283385; active means hit-call score of the fitted dose curve at least 0.9, where 1 is the maximum)
Outline: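 Compounds are applied to HEK293T cells carrying Nurr1 and RXRα linked to reporter fragments. After 8 h, fluorescence intensity reports heterodimer formation, with DMSO as baseline.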

Measured: AC50

Fatty acid synthase (Homo sapiens), sequence (P49327 whole entry, looked up): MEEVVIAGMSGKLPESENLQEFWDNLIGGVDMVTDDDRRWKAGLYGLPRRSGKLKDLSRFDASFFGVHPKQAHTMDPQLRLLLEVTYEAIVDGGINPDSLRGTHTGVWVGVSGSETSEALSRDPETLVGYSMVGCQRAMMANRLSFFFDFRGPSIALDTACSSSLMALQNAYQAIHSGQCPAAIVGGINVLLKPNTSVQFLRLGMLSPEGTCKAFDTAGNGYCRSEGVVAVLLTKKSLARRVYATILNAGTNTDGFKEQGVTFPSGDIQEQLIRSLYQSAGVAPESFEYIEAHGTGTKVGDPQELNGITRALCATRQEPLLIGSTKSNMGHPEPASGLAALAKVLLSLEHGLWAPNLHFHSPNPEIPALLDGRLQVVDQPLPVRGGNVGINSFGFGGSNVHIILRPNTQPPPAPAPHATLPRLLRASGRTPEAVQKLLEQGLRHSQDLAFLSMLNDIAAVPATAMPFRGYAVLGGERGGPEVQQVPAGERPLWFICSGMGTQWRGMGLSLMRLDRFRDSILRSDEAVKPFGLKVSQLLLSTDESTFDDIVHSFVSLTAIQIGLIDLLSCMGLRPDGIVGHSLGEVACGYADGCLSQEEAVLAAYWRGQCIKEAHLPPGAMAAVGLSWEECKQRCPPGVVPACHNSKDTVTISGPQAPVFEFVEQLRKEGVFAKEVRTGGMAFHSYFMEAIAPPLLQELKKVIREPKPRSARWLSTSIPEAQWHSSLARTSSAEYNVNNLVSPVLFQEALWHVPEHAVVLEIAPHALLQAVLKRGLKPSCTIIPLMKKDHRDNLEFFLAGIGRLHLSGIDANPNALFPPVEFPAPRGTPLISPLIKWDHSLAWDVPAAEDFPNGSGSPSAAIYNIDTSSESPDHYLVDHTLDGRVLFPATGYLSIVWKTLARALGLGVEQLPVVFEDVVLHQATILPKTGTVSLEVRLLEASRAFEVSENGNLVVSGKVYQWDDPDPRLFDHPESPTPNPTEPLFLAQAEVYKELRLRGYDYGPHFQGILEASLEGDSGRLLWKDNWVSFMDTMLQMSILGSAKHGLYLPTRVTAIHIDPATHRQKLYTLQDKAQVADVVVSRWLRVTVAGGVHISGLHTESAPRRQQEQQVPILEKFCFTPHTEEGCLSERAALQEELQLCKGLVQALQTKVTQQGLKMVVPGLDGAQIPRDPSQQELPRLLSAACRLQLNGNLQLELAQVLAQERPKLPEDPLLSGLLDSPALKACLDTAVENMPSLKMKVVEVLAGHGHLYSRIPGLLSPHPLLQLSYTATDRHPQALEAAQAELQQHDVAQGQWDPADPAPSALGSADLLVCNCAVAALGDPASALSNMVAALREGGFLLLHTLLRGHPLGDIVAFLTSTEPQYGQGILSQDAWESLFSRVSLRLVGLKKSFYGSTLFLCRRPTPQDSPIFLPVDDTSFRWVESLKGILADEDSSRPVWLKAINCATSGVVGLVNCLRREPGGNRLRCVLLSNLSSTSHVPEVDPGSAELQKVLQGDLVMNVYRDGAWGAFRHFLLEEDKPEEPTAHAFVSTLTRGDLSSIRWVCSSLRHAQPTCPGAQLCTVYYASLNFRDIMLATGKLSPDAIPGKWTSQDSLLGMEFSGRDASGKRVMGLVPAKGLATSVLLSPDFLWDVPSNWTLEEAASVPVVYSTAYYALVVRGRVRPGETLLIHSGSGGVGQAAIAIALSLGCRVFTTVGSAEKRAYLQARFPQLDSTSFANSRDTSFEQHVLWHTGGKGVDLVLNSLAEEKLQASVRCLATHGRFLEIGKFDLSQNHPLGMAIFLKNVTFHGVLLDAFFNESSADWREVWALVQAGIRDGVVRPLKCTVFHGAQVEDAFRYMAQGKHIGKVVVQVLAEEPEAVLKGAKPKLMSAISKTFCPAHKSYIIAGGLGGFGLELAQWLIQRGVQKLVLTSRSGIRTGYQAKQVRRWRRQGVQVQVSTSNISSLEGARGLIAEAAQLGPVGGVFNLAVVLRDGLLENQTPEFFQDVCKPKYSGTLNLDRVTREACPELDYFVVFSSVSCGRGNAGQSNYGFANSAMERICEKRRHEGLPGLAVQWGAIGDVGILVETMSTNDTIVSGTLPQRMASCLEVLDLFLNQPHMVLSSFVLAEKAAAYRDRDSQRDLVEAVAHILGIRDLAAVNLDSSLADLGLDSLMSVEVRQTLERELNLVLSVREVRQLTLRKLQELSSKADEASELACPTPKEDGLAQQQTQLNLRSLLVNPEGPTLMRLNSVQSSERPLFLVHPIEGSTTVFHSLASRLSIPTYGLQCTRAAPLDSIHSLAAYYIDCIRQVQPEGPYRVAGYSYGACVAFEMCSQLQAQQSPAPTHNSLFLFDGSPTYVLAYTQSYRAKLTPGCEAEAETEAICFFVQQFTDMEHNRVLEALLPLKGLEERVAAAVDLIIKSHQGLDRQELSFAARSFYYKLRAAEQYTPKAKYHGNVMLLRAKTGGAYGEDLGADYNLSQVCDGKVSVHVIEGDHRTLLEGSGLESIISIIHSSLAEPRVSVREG

CNC(=S)S
not listed: [19] | [20]
inactive: all other assays above

C=CCC1=C(C)C(OC(=O)C2C(C=C(C)C)C2(C)C)CC1=O (stereo not given)
active: [1] 84.5 µM and 83.5 µM | [17] 88.2 µM | [18] 83.6 µM and 16.6 µM
inactive: [1] | [2] | [3] | [4] | [5] | [6] | [7] | [8] | [9] | [12] | [13] | [14] | [15] | [16] | [17] | [18]

CNC(=O)ON=CC(C)(C)SC
inactive: [1] | [2] | [3] | [13] | [14] | [15] | [16] | [17] | [18]

Oc1ccccc1-c1ccccc1
active: [6] 71.8 µM | [10] 32 µM | [11] 50 µM | [12] 50 µM
inactive: [1] | [2] | [3] | [5] | [6] | [10] | [11] | [12] | [13] | [14] | [15] | [16] | [17] | [18]

Cc1cc(Cl)ccc1OCC(=O)O
not listed: [10] | [11] | [20]
inactive: all other assays above

CC(C)(C)c1ccc(CSc2cnn(C(C)(C)C)c(=O)c2Cl)cc1
active: [13] 1.9 µM | [14] 24 µM | [16] 2.3 µM | [18] 1.85 µM
inactive: [20] | [1] | [2] | [3] | [15] | [17]

C=CCC1=C(C)[C@@H](OC(=O)[C@@H]2[C@@H](C=C(C)C)C2(C)C)CC1=O
inactive: [1] | [2] | [3] | [13] | [14] | [15] | [16] | [17] | [18]
active: [1] 80.6 µM

COc1nc(NC(C)C)nc(NC(C)C)n1
active: [10] 6.99 µM | [11] 3.8 µM
not listed: [19] | [20]
inactive: all other assays above

N#Cc1nn(-c2c(Cl)cc(C(F)(F)F)cc2Cl)c(N)c1S(=O)C(F)(F)F (stereo not given)
inactive: [20] | [1] | [2] | [3] | [15]
active: [13] 61.2 µM | [14] 58.1 µM | [16] 32.5 µM | [17] 83.4 µM | [18] 29.5 µM

CCCCNC(=O)OCC#CI
active: [1] 11.7 µM | [13] 0.00316 µM
inactive: [2] | [3] | [14] | [15] | [16] | [17] | [18]

COc1cnc(OC)n2nc(NS(=O)(=O)c3c(OCC(F)F)cccc3C(F)(F)F)nc12
inactive: [1] | [2] | [3] | [13] | [14] | [15] | [16] | [17] | [18]

CCNc1nc(Cl)nc(NC(C)C)n1
active: [11] 1.35 µM
not listed: [19] | [20]
inactive: all other assays above
